# Results reported in the supplement of paper PMC11732987, “Enantioselective OTUD7B fragment discovery through chemoproteomics screening and high-throughput optimisation” (Communications Chemistry, 2025).
# Unmarked numbers belong to inactive results.
# How the values were obtained:
# Experiment in all cases: log2 ratio of Biotin-Ahx-Ub-VS probe labelling (fragment/DMSO); higher = less target engagement (more negative = stronger competition), active = hit call of the paper (q ≤ 0.05, log2 ratio ≤ -1)
# Settings in all cases: compound concentration: 200 uM; treatment time: 3 h
# ALG13 = target: T1, ALG13 (UniProt Q9NP73)
# T1 sequence (whole entry): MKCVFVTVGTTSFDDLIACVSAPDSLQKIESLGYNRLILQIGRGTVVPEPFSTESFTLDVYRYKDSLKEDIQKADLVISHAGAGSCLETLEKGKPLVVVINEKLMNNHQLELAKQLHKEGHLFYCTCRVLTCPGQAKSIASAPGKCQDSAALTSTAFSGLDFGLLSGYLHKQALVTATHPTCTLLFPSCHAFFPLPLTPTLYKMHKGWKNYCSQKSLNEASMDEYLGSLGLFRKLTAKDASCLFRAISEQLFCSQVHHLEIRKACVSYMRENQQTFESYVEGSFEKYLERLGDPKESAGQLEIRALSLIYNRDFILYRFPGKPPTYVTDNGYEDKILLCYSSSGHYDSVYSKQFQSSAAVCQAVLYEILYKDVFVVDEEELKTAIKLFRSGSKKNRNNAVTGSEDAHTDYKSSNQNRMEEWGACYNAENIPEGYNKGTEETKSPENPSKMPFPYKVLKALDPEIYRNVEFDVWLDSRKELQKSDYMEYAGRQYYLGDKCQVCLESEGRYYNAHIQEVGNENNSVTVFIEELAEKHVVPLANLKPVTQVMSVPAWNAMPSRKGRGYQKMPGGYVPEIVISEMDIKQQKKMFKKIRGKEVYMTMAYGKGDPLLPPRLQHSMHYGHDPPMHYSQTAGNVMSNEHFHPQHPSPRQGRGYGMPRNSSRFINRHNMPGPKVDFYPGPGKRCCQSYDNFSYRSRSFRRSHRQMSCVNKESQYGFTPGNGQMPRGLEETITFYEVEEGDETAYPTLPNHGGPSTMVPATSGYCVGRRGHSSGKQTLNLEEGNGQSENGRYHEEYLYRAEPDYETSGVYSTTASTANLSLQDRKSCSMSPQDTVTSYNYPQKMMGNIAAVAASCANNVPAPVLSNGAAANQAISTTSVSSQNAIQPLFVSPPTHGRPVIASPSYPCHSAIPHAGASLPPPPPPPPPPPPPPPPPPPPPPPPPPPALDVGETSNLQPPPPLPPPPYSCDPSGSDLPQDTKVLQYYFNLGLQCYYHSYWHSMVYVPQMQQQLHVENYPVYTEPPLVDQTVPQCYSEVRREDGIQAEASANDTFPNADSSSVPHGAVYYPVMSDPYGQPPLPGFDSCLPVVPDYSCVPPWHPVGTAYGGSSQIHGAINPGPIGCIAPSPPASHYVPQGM
# Summary of the method: (§1)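 Labelling with Biotin-Ahx-Ub-VS (0.5 µM final, 1 h) followed a 3 h triplicate treatment of HEK293T lysate (495 µg per sample, Tris/CHAPS/IGEPAL buffer with protease inhibitors) with fragment at 200 µM or vehicle. Labelled DUBs were NeutrAvidin-enriched, digested with LysC and trypsin, and run by diaPASEF LC-MS/MS. The values, average log2 fragment/vehicle ratios by unpaired t-test, come from global-median-normalised Spectronaut label-free quantities. Proteins with ≥2 unique peptides were used.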
# ATXN3 = ATXN3 (UniProt P54252)
# ATXN3, sequence (P54252 whole entry): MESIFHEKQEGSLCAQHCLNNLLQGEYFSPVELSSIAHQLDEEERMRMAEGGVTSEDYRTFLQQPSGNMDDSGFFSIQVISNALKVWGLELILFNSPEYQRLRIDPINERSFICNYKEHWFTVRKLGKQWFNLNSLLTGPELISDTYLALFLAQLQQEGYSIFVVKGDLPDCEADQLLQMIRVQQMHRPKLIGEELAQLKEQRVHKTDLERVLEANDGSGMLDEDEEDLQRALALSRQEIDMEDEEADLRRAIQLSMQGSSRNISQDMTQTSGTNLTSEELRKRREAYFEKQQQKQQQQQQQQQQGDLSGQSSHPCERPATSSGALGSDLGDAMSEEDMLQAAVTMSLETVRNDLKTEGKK
# Summary of the method: as §1
# BAP1 = target: T2, BAP1 (UniProt Q92560)
# T2 sequence (whole entry): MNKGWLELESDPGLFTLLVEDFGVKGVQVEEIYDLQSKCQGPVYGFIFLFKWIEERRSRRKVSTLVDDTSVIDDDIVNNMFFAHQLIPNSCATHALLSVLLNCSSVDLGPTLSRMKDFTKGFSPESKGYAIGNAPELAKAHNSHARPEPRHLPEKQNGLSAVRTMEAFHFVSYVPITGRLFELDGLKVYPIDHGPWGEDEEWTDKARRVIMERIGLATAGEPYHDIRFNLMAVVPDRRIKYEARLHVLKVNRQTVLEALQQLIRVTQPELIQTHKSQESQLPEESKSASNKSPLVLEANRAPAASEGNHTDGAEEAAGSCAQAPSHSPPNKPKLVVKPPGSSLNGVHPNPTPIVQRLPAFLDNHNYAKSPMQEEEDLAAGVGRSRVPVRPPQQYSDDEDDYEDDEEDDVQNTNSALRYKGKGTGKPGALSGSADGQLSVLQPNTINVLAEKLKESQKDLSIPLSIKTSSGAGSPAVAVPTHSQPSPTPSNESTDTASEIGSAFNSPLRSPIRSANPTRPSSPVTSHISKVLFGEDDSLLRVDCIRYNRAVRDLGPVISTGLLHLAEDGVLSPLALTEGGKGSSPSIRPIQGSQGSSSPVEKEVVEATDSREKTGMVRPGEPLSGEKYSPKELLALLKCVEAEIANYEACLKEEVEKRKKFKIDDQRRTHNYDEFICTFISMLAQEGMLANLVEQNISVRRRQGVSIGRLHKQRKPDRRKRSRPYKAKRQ
# Summary of the method: as §1
# EIF3F = EIF3F (UniProt O00303)
# EIF3F, sequence (O00303 whole entry): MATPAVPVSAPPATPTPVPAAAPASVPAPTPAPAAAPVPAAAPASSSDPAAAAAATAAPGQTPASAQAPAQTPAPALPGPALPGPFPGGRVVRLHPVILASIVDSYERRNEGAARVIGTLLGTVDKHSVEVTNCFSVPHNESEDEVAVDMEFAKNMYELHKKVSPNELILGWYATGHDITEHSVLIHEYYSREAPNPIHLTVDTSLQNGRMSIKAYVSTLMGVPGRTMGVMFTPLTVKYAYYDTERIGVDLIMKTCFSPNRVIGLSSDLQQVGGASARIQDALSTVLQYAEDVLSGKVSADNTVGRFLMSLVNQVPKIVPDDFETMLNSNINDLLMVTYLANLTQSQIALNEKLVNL
# Summary of the method: as §1
# EIF3H = EIF3H (UniProt O15372)
# EIF3H, sequence (O15372 whole entry): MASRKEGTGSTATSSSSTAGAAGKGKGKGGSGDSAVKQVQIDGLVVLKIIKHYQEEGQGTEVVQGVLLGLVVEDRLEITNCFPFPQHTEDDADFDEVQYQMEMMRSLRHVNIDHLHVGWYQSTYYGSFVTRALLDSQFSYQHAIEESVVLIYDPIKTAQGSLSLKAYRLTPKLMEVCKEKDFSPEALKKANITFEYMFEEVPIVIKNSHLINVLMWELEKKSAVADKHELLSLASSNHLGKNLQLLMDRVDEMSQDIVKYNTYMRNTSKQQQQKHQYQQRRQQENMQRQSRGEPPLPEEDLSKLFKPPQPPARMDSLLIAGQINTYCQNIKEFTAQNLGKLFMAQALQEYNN
# Summary of the method: as §1
# FAM105A = target: T3, FAM105A (UniProt Q9NUU6)
# T3 sequence (whole entry): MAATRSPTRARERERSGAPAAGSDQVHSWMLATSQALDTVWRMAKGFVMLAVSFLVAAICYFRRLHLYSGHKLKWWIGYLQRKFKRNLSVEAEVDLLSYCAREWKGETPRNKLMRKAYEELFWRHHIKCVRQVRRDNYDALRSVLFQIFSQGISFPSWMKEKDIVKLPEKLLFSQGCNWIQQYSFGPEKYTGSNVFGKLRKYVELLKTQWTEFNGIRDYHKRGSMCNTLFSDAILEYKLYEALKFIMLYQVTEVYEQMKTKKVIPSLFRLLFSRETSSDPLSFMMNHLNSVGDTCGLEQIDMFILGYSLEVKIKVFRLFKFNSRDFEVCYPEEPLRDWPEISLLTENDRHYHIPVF
# Summary of the method: as §1
# OTUB1 = OTUB1 (UniProt Q96FW1)
# OTUB1, sequence (Q96FW1 whole entry): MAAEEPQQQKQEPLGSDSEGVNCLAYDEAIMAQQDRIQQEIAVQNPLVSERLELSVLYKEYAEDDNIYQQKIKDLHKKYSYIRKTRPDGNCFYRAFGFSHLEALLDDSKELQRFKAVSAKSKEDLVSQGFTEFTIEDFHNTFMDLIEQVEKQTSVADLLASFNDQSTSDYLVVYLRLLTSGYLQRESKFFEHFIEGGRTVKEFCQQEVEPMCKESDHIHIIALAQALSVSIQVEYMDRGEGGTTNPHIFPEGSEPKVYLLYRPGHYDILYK
# Summary of the method: as §1
# OTUD4 = target: T4, OTUD4 (UniProt Q01804)
# T4 sequence (whole entry): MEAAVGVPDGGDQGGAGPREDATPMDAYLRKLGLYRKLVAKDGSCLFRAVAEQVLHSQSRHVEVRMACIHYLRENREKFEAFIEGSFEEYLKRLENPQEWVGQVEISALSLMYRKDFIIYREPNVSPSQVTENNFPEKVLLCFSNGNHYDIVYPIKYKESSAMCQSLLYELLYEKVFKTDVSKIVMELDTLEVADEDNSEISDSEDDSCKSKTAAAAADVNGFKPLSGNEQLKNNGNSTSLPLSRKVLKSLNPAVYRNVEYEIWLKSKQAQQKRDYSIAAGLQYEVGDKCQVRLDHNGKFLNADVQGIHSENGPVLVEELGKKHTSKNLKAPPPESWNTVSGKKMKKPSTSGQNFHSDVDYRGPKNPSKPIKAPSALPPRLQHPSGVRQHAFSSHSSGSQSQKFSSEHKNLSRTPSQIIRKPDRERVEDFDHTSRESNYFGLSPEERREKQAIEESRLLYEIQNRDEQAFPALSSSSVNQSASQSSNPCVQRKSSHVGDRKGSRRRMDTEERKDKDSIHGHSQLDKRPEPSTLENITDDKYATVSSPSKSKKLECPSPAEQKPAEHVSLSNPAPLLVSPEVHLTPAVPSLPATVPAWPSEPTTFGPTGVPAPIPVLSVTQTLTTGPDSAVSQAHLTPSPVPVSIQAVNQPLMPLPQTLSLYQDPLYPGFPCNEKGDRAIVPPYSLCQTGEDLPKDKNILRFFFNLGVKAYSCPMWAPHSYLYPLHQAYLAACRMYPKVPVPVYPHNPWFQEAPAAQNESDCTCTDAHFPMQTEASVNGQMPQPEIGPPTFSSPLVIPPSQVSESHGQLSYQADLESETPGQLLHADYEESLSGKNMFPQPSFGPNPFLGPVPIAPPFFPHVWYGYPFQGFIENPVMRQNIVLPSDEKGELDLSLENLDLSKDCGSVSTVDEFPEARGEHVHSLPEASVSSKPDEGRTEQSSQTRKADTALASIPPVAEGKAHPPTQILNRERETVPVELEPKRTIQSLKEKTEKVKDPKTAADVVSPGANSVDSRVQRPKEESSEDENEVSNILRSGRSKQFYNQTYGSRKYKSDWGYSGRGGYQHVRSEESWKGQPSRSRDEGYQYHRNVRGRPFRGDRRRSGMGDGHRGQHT
# Summary of the method: as §1
# OTUD5 = target: T5, OTUD5 (UniProt Q96G74)
# T5 sequence (whole entry): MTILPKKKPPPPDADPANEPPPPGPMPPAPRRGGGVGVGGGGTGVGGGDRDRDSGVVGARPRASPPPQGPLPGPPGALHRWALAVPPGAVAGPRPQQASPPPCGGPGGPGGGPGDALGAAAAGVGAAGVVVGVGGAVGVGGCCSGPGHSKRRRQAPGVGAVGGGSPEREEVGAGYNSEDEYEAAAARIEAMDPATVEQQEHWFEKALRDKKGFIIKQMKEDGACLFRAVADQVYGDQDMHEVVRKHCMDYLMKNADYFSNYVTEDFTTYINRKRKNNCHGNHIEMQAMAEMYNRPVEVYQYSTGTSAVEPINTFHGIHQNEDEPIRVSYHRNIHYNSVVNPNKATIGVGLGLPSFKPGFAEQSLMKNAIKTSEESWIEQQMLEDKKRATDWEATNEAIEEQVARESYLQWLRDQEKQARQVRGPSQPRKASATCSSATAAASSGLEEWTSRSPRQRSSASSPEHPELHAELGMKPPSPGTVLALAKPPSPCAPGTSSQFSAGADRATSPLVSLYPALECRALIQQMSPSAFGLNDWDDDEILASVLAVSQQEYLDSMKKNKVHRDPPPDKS
# Summary of the method: as §1
smiles,measurement,setting,value
Cc1ccc2nnc(CNC(=O)CCl)n2c1,log2 ratio of Biotin-Ahx-Ub-VS probe labelling,ALG13,0.205
same,log2 ratio of Biotin-Ahx-Ub-VS probe labelling,ATXN3,-0.0879
same,log2 ratio of Biotin-Ahx-Ub-VS probe labelling,BAP1,-1.05 (active)
same,log2 ratio of Biotin-Ahx-Ub-VS probe labelling,EIF3F,-0.17
same,log2 ratio of Biotin-Ahx-Ub-VS probe labelling,EIF3H,0.00833
same,log2 ratio of Biotin-Ahx-Ub-VS probe labelling,FAM105A,0.283
same,log2 ratio of Biotin-Ahx-Ub-VS probe labelling,OTUB1,0.0976
same,log2 ratio of Biotin-Ahx-Ub-VS probe labelling,OTUD4,0.0524
same,log2 ratio of Biotin-Ahx-Ub-VS probe labelling,OTUD5,0.0162
